# Results as given in PubChem BioAssay.
# Several values for one entry are separate records, joined by “and”; a condition that tells them apart may be missing. Equal entries are not always repeated. For some of these results: Potency and affinity values are given separately. Activity calls are given as the source filed them. Unless noted, no rule for the calls is given here.
# Tests used:
# [1] = EMT-state selective cytotoxicity in co-culture – imaging, PC-3E GFP, TEM4-18 mCherry, primary screen (AID 1345086;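 active = compounds killing one labelled cell type while sparing the other, by normalised counts and ratio limits, not self-fluorescent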;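 as to all read-outs here: cells exposed to compound for 72 h before imaging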;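 as to red/green cell ratio (normalised): normalised mesenchymal count divided by normalised epithelial count so high means epithelial killing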); conditions: PC-3E GFP / TEM4-18 mCherry co-culture, imaging cell counts, at 1 µM; for red/green cell ratio (normalised): actives lie on both sides
# [2] = viability loss with induced miR-34 in A549 – imaging, A549 dox-inducible miR-34, nuclei and caspase counts, primary screen (AID 1347080;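 active = compounds whose cell count with miR-34 switched on is under 0.7 times the count with it off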); conditions: A549 miR-34 inducible, Hoechst nuclei count, 48 h
# [3] = compounds altering circadian rhythm period length – cell-based, LOPAC library, luminescence reporter (AID 2774); conditions: circadian reporter cells, at 7 µM, actives lie on both sides;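 also: values are relative to mean of DMSO wells on each plate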
# [4] = compounds altering viability of human ES cells (AID 493140); conditions: human embryonic stem cell survival screen; stronger effect = higher value;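 also: cells exposed to compounds for four days before counting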
# [5] = P. berghei load reduction in hepatocytes – cell-based, HepG2, luciferase luminescence, HepG2 viability, primary screen (AID 624349; in the data active = parasite load remaining mostly below about 12%, no sharp cut-off; inactive = mostly above about 10%;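 also: 100% = mean of DMSO negative control wells on the same plate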); conditions: P. berghei liver stage in HepG2, luciferase luminescence, concentration not given here; parasite load remaining: stronger effect = lower value; viability: measured here: HepG2 viability without parasites
# [6] = system: Hepatitis C virus NS3 helicase; assay: blockers of NS3h binding to ssDNA – biochemical, fluorescence polarization, LOPAC1280 library, primary screen (AID 687035; in the data active = inhibition above about 37%); conditions: Purified HCV NS3 helicase, Cy5-dT15 ssDNA binding fluorescence polarization; stronger effect = higher value; concentration not given here
# [7] = compounds altering Cy5-DNA-NS3h complex signal – biochemical, LOPAC1280, artefact control for HCV NS3 helicase inhibitor project (AID 687037); conditions: Cy5-DNA-NS3h complex fluorescence interference counterscreen
# [8] = system: Aerobactin synthetase IucA (Klebsiella pneumoniae, hypervirulent); assay: biochemical IucA inhibition screen of LOPAC library by absorbance (AID 1346212); conditions: IucA enzyme assay, absorbance (OD) readout; stronger effect = lower value;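 tested at 8 µM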;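 also: 100% = no compound wells and 0% = no enzyme wells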
# [9] = blockers of cellular phospholipid synthesis – cell-based, LOPAC library, screen 4, primary screen (AID 1347384); conditions: animal cells, phospholipid biosynthesis inhibition screen; at 10 µM
# [10] = galactose survival enhancers in mitochondrial complex I cybrids – cell-based, galactose medium, ATP luminescence, primary screen (AID 1645843;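 active = z-score of at least 1.8 in each of two replicates, scored against plate mean and spread of sample wells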;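 also: positive z means more ATP and so rescue of galactose-driven cybrid death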); conditions: complex I mutant cybrid cells, 72 h, stronger effect = higher value
# [11] = MELAS cybrid and Rieske KO viability enhancers – cell-based, MELAS cybrids, Rieske KO mouse fibroblasts, CellTiter-Glo, primary screen (AID 1508586;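 active = mean z-score across replicates of 1.96 or higher in either the MELAS or the Rieske mutant cell line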;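 also: z relative to plate mean and SD of compound and empty wells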); conditions: low glucose
# [12] = target: Mitogen-activated protein kinase 7 (Homo sapiens) (UniProt Q13164); assay: Gal4-ERK5 driven luciferase induction – cell-based, HTS, primary screen (AID 1508626;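 active = luciferase signal above three times the same-plate solvent-only control wells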;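 also: luciferase driven by Gal4-ERK5 fusion binding five Gal4 sites before minimal TATA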); conditions: HeLa Gal4-ERK5 transactivation, 18 h, at 5 µM, stronger effect = higher value
# Mitogen-activated protein kinase 7 (Homo sapiens), sequence (Q13164 whole entry, looked up, the tested form may be a part): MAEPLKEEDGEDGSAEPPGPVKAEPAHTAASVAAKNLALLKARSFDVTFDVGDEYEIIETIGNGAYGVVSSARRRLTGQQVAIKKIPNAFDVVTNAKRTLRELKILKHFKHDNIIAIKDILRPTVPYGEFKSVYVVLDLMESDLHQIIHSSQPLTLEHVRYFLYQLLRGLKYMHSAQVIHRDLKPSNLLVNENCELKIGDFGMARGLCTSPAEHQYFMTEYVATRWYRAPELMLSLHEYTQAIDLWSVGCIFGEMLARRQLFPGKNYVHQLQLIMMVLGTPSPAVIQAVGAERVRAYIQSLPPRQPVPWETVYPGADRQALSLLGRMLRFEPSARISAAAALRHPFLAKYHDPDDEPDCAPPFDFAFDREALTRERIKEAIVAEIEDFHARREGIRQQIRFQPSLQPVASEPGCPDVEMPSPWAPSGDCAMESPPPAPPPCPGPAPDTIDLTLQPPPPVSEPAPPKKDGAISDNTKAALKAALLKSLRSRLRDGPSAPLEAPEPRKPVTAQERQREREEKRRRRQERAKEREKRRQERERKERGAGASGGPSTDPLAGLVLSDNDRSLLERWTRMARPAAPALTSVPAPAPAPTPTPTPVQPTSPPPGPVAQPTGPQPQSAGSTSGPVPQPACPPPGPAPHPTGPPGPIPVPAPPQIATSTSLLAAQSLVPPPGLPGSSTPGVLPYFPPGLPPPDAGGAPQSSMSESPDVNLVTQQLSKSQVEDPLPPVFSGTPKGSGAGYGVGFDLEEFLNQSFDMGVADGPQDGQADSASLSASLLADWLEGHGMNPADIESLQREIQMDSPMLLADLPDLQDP
# [13] = system: Aerobactin synthetase IucA (Klebsiella pneumoniae hvKP1); assay: IucA enzyme inhibition, primary screen, biochemical, Spectrum library (AID 1346200); conditions: malachite green pyrophosphate, A620, at 8 µM, stronger effect = lower value;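 also: 100% = wells without compound and 0% = wells lacking enzyme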
# [14] = yeast 75Q aggregation reduction – 75Q-TubU reporter (AID 1593); conditions: Yeast 75Q polyglutamine aggregation reporter
# [15] = blockers of cytochrome c efflux from mitochondria – biochemical, purified mitochondria (AID 1603); conditions: stronger effect = lower value;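 also: mouse liver mitochondria challenged with calcium chloride; signal normalized to the plate average as 100%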
# [16] = polyglutamine aggregate formation blockers (AID 1604); conditions: polyglutamine-induced protein aggregation inhibition assay; stronger effect = higher value; tested at 2.5 µM
# [17] = glutamate transport activators, MN-1 cells, MN-1 cell line (AID 1612); conditions: MN-1 motor neuron cells, stronger effect = higher value;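 also: tested at 1 µM final; 0% = mean of DMSO vehicle wells on each plate; positive means more glutamate uptake than control and negative means less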
# [18] = 75Q-TubH aggregate inhibition, S. cerevisiae, yeast (AID 1616); conditions: S. cerevisiae 75Q-TubH polyglutamine aggregation suppression; stronger effect = higher value
# [19] = restoration of touch response, mutant HTT neurons – whole organism, C. elegans mechanosensory neurons, N-terminal huntingtin (AID 1599); conditions: C. elegans polyQ-huntingtin mechanosensory neurons, stronger effect = higher value
# [20] = system: Aerobactin synthetase IucA (Klebsiella pneumoniae); assay: inhibition of K. pneumoniae IucA enzyme – biochemical, Tocris library, absorbance (AID 1345561); conditions: purified IucA enzyme assay, absorbance (OD) read-out; stronger effect = lower value;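 tested at 8 µM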;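 also: 100% = enzyme without compound and 0% = no enzyme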
# [21] = measured here: epithelial PC-3E GFP cell survival
# [22] = measured here: mesenchymal TEM4-18 mCherry cell survival
# [23] = measured here: relative caspase fold change +Dox/-Dox
# [24] = measured here: total cells with miR-34 induction, stronger effect = lower value
# [25] = measured here: total cells without miR-34 induction
# [26] = MELAS cybrid survival, CellTiter-Glo 48 h, stronger effect = higher value
# [27] = Rieske KO mouse fibroblast survival, CellTiter-Glo 72 h
smiles,measurement,setting,value
C[C@]12CC[C@H](O)CC1=CCC1C2CC[C@]2(C)C(=O)CC[C@@H]12 (some centres not stated),red/green cell ratio (normalised),[1],0.71 (inactive)
same,normalised cell number,[1]; [21],1.37
same,normalised cell number,[1]; [22],0.97
same,fold change,[2]; stronger effect = lower value,0.933 (inactive)
same,fold change,[2]; [23],1.12
same,cell count,[2]; [24],7350
same,cell count,[2]; [25],7880
C[N+]1(C)C2CCC1CC(OC(=O)C(CO)c1ccccc1)C2 (configuration not stated),period change,[3],0.05 hour (inactive) and -0.075 hour (inactive)
same,survival,[4],5.08 (inactive)
same,parasite load remaining,[5],37.4% (inactive)
same,viability,[5],106%
same,inhibition,[6],-4% (inactive) and -3% (inactive)
same,fluorescence ratio (interference),[7],1 (inactive)
same,red/green cell ratio (normalised),[1],1.05 (inactive)
same,normalised cell number,[1]; [21],0.95
same,normalised cell number,[1]; [22],1
same,remaining activity,[8],112% (inactive)
same,fold change,[2]; stronger effect = lower value,1.08 (inactive) and 0.98 (inactive) and 0.858 (inactive)
same,fold change,[2]; [23],1.57 and 0.863 and 5.64
same,cell count,[2]; [24],9760 and 10000 and 10600
same,cell count,[2]; [25],9050 and 10200 and 12400
same,outcome,[9],inactive
same,z-score,[10],0.49 (inactive) and 0.65 (inactive)
COC1=CC(=O)OC(/C=C/c2ccccc2)C1 (configuration not stated),red/green cell ratio (normalised),[1],0.84 (inactive)
same,normalised cell number,[1]; [21],0.94
same,normalised cell number,[1]; [22],0.79
same,fold change,[2]; stronger effect = lower value,0.833 (inactive)
same,fold change,[2]; [23],1.16
same,cell count,[2]; [24],4840
same,cell count,[2]; [25],5810
C[C@H](N)[C@H](O)c1ccccc1,parasite load remaining,[5],65.1% (inactive) and 27.2% (inactive)
same,viability,[5],97.7% and 73%
same,red/green cell ratio (normalised),[1],1.19 (inactive)
same,normalised cell number,[1]; [21],0.91
same,normalised cell number,[1]; [22],1.08
same,fold change,[2]; stronger effect = lower value,0.856 (inactive) and 0.884 (inactive)
same,fold change,[2]; [23],0.745 and 1.02
same,cell count,[2]; [24],11600 and 9670
same,cell count,[2]; [25],13500 and 10900
same,z-score,[11]; [26],-0.606 (inactive)
same,z-score,[11]; [27],-1.57
same,z-score,[10],-0.235 (inactive)
C[C@H]1O[C@H](OC2[C@@H](O)[C@@H](O)C(O)[C@H](O)[C@H]2O)[C@@H](N)C[C@@H]1N=C(N)C(=O)O (some centres not stated),parasite load remaining,[5],61.4% (inactive)
same,viability,[5],141%
same,red/green cell ratio (normalised),[1],1.07 (inactive)
same,normalised cell number,[1]; [21],1
same,normalised cell number,[1]; [22],1.07
same,fold change,[2]; stronger effect = lower value,0.847 (inactive)
same,fold change,[2]; [23],1.18
same,cell count,[2]; [24],8950
same,cell count,[2]; [25],10600
same,z-score,[11]; [26],-0.576 (inactive)
same,z-score,[11]; [27],-0.393
same,luciferase signal,[12],128 AU (inactive)
same,z-score,[10],0.075 (inactive)
CC(=O)O[C@H]1CC[C@@]2(C)C(=CCC3C2CC[C@]2(C)C(=O)CCC32)C1 (some centres not stated),parasite load remaining,[5],162% (inactive)
same,viability,[5],84.8%
same,red/green cell ratio (normalised),[1],0.81 (inactive)
same,normalised cell number,[1]; [21],1.28
same,normalised cell number,[1]; [22],1.04
same,activity remaining,[13],103% (inactive)
COc1cc2c3cc1Oc1c(OC)c(OC)cc4c1[C@@H](Cc1cccc(c1)Oc1ccc(c(O)c1)C[C@@H]3N(C)CC2)N(C)CC4,parasite load remaining,[5],114% (inactive)
same,viability,[5],67.7%
same,red/green cell ratio (normalised),[1],1.03 (inactive)
same,normalised cell number,[1]; [21],0.83
same,normalised cell number,[1]; [22],0.86
same,activity remaining,[13],112% (inactive)
CC(=O)OCC1=C(C(=O)O)N2C(=O)[C@@H](NC(=O)CCCC(N)C(=O)O)C2SC1 (some centres not stated),score,[14],1.28
same,cytochrome c release ratio,[15],1.12
same,inhibition of aggregation,[16],39.4%
same,glutamate uptake change,[17],3.72%
same,aggregation suppression score,[18],1.03
same,parasite load remaining,[5],94.5% (inactive)
same,viability,[5],67%
same,red/green cell ratio (normalised),[1],0.94 (inactive)
same,normalised cell number,[1]; [21],1.04
same,normalised cell number,[1]; [22],0.98
same,activity remaining,[13],111% (inactive)
CN1CC(CNC(=O)OCc2ccccc2)CC2c3cccc4c3c(cn4C)CC21 (configuration not stated),score,[14],1.1
same,rescue above control,[19],11.5
same,cytochrome c release ratio,[15],0.97
same,inhibition of aggregation,[16],12.2%
same,glutamate uptake change,[17],5.85%
same,aggregation suppression score,[18],1.13
same,red/green cell ratio (normalised),[1],0.64 (inactive)
same,normalised cell number,[1]; [21],1.26
same,normalised cell number,[1]; [22],0.81
same,activity remaining,[13],113% (inactive)
CC1=CC(=O)c2c(O)cccc2C1=O,red/green cell ratio (normalised),[1],0.13 (inactive)
same,normalised cell number,[1]; [21],0.08
same,normalised cell number,[1]; [22],0.01
same,activity remaining,[13],112% (inactive)
same,luciferase signal,[12],276 AU (active)
CCCCC[C@H]1C(=O)O[C@H](C)[C@H](NC(=O)c2cccc(NC=O)c2O)C(=O)O[C@@H](C)[C@@H]1OC(=O)CC(C)C,score,[14],0.73
same,rescue above control,[19],-18
same,cytochrome c release ratio,[15],0.26
same,inhibition of aggregation,[16],7.32%
same,glutamate uptake change,[17],3.11%
same,aggregation suppression score,[18],0.0257
same,red/green cell ratio (normalised),[1],0.71 (inactive)
same,normalised cell number,[1]; [21],0.78
same,normalised cell number,[1]; [22],0.55
same,activity remaining,[13],111% (inactive)
same,luciferase signal,[12],60 AU (inactive)
COC(C)(C)CCC[C@H](C)C/C=C/C(C)=C/C(=O)OC(C)C,red/green cell ratio (normalised),[1],0.86 (inactive)
same,normalised cell number,[1]; [21],1.2
same,normalised cell number,[1]; [22],1.03
same,activity remaining,[13],109% (inactive)
same,luciferase signal,[12],72 AU (inactive)
CS(=N)(=O)CC[C@H](N)C(=O)O (some centres not stated),period change,[3],-0.08 h (inactive)
same,survival,[4],9.75 (inactive)
same,parasite load remaining,[5],18.6% (inactive) and 51.3% (inactive)
same,viability,[5],102% and 77.3%
same,inhibition,[6],-3% (inactive)
same,fluorescence ratio (interference),[7],1 (inactive)
same,red/green cell ratio (normalised),[1],0.94 (inactive)
same,normalised cell number,[1]; [21],1.08
same,normalised cell number,[1]; [22],1.02
same,remaining activity,[8],115% (inactive)
same,fold change,[2]; stronger effect = lower value,1.04 (inactive) and 0.811 (inactive)
same,fold change,[2]; [23],0.701 and 1.11
same,cell count,[2]; [24],10400 and 8780
same,cell count,[2]; [25],9920 and 10800
same,outcome,[9],inactive
same,z-score,[10],0.45 (inactive)
CC[C@H]1C2CC3[C@@H]4N(C)c5ccccc5[C@]45C[C@@H](C2C5O)N3[C@@H]1O (some centres not stated),parasite load remaining,[5],88.5% (inactive)
same,viability,[5],73.8%
same,red/green cell ratio (normalised),[1],1.03 (inactive)
same,normalised cell number,[1]; [21],0.98
same,normalised cell number,[1]; [22],1.01
same,activity remaining,[13],112% (inactive)
CC(C)(N)Cc1ccccc1,parasite load remaining,[5],7.56% (inactive)
same,viability,[5],113%
same,red/green cell ratio (normalised),[1],0.91 (inactive)
same,normalised cell number,[1]; [21],1.06
same,normalised cell number,[1]; [22],0.97
same,fold change,[2]; stronger effect = lower value,0.89 (inactive)
same,fold change,[2]; [23],4.46
same,cell count,[2]; [24],11900
same,cell count,[2]; [25],13300
same,z-score,[11]; [26],-0.229 (inactive)
same,z-score,[11]; [27],-0.552
same,luciferase signal,[12],64 AU (inactive)
CN1CCC(c2c[nH]c3ccc(O)cc23)CC1,period change,[3],-0.16 h (inactive)
same,inhibition,[6],-2% (inactive)
same,fluorescence ratio (interference),[7],1 (inactive)
same,remaining activity,[20],116% (inactive)
same,remaining activity,[8],119% (inactive)
same,fold change,[2]; stronger effect = lower value,1.01 (inactive)
same,fold change,"[2]; stronger effect = lower value, cell number ratio, induced over uninduced",0.949 (inactive) and 0.908 (inactive)
same,fold change,[2]; [23],1.73 and 0.894 and 0.857
same,cell count,[2]; [24],10800 and 7640 and 9030
same,cell count,[2]; [25],10700 and 8050 and 9950
same,outcome,[9],inactive
same,z-score,[11]; [26],-0.212 (inactive)
same,z-score,[11]; [27],-0.062
same,z-score,[10],0.06 (inactive) and -0.325 (inactive)
